Measurements from PubChem BioAssay (Tox21).
Where “and” joins values, the source holds several entries; their conditions need not be identical. Equal values may be shown once. Inconclusive results are not listed. Entries that show only a call come without a potency. Some structures have more than one record in an assay (separate samples or runs), and their calls can disagree. Calls of active or inactive are those of the source. Unless noted, calls follow the shape of the dose curve; as a rule, active = well fitted curve in the direction sought with a large enough effect in the repeat runs; inconclusive = weak or mixed curves; inactive = no such curve, though single readings can be large; an effect the other way counts as inactive or inconclusive.

What was measured:
[1] = target: Acetylcholinesterase (Homo sapiens) (UniProt P22303); experiment: Acetylcholinesterase (AChE) small molecule antagonists: colormetric cell-based qHTS assay (AID 1347395; calls by dose curve; also: nearly all actives have a fitted effect of over 30% in size; also: potency is read from the fitted curve at half-maximal effect)
Chain of Acetylcholinesterase (Homo sapiens) (P22303 whole entry, looked up): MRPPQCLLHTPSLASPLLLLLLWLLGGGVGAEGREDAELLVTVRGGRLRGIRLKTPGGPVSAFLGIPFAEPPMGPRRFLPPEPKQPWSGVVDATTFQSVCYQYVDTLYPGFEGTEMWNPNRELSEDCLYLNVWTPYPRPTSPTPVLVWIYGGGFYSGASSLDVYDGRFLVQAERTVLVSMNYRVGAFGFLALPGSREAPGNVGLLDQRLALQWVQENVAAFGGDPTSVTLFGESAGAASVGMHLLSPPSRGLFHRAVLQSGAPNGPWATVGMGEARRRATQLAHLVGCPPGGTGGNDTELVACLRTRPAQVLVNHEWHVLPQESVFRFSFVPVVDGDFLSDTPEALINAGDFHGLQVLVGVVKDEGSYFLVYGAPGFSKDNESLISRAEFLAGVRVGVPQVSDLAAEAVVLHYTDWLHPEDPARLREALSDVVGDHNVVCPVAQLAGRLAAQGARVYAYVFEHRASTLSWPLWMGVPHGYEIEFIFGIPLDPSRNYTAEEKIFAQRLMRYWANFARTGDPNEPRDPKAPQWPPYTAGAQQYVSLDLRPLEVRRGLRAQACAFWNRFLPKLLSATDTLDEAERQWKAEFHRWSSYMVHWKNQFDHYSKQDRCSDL
How it was run: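 SH-SY5Y cells attached overnight, exposed to compound 30 min at 37 C, then given DTNB/acetylthiocholine; after 90 min at 37 C, colorimetric thiocholine read gives cellular AChE activity.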

[2] = target: Acetylcholinesterase (Homo sapiens) (UniProt P22303); experiment: Acetylcholinesterase (AChE) small molecule antagonists: enzyme-based qHTS assay (AID 1347397; calls by dose curve; also: nearly all actives have a fitted effect of over 55% in size; also: potency is read from the fitted curve at half-maximal effect); settings: Potency: AChE enzyme activity inhibition
How it was run: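 rhAChE 50 mU/mL (dispensed) + cpd or DMSO, 30 min RT; add DTNB/acetylthiocholine cocktail, 10 min RT; colorimetric thiocholine readout. qHTS, 1536-well format.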

[3] = target: Acetylcholinesterase (Homo sapiens) (UniProt P22303); experiment: Acetylcholinesterase (AChE) small molecule antagonists: fluorescence cell-based qHTS assay (AID 1347398; calls by dose curve; also: nearly all actives have a fitted effect of over 50% in size; also: potency is read from the fitted curve at half-maximal effect); settings: Potency: AChE activity
How it was run: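 Read-out is Thiolite Green fluorescence at Ex/Em = 490/520 nm, formed by reaction with thiocholine released when cellular AChE in SH-SY5Y cells hydrolyzes acetylthiocholine. Compounds were preincubated 30 min at 37 C before substrate.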

[4] = target: Acetylcholinesterase (Homo sapiens) (UniProt P22303); experiment: Acetylcholinesterase (AChE) small molecule antagonists: enzyme-based qHTS assay with human liver microsomes (AID 1347399; calls by dose curve; also: nearly all actives have a fitted effect of over 60% in size); settings: Potency: qHTS inhibition
How it was run: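 Recombinant human AChE (50 mU/mL in the enzyme mix) and human liver microsomes (0.25 mg/mL final) were preincubated with compound and NADPH (0.25 mg/mL final) for 30 min at 37 C. Acetylthiocholine/DTNB was then added; thiocholine was read colorimetrically after 10 min at room temperature.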

[5] = target: Cytochrome P450 2D6 (Homo sapiens) (UniProt P10635); experiment: Cytochrome P450 Family 2 Subfamily D Member 6 (CYP2D6) small molecule antagonists: luciferase reporter qHTS assay (AID 1671196); also: nearly all actives have a fitted effect of over 50% in size; also: potency is read from the fitted curve at half-maximal effect
Chain of Cytochrome P450 2D6 (Homo sapiens) (P10635 whole entry, looked up): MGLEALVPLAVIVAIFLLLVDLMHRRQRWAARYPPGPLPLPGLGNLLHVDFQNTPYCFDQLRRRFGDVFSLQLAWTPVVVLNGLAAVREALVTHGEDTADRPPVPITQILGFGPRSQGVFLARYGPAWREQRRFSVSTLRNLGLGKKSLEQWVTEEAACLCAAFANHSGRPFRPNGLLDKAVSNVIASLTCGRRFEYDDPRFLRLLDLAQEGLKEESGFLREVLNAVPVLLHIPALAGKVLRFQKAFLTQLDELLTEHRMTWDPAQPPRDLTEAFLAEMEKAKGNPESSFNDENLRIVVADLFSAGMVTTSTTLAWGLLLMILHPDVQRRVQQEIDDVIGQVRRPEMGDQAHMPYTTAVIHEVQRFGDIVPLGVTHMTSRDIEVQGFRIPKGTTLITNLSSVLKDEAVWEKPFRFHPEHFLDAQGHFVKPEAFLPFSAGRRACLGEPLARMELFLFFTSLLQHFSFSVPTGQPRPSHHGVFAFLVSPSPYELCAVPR
How it was run: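 Inhibition of CYP2D6 was gauged by loss of luminescence, since light produced tracks the luciferin generated from a proluciferin substrate. A 10 min room-temperature preincubation preceded 1 h NADPH-supported turnover.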

[6] = target: Cytochrome P450 2C19 (Homo sapiens) (UniProt P33261); experiment: Cytochrome P450 Family 2 Subfamily C Member 19 (CYP2C19) small molecule antagonists: luciferase reporter qHTS assay (AID 1671197); also: nearly all actives have a fitted effect of over 65% in size; also: potency is read from the fitted curve at half-maximal effect
Chain of Cytochrome P450 2C19 (Homo sapiens) (P33261 whole entry, looked up): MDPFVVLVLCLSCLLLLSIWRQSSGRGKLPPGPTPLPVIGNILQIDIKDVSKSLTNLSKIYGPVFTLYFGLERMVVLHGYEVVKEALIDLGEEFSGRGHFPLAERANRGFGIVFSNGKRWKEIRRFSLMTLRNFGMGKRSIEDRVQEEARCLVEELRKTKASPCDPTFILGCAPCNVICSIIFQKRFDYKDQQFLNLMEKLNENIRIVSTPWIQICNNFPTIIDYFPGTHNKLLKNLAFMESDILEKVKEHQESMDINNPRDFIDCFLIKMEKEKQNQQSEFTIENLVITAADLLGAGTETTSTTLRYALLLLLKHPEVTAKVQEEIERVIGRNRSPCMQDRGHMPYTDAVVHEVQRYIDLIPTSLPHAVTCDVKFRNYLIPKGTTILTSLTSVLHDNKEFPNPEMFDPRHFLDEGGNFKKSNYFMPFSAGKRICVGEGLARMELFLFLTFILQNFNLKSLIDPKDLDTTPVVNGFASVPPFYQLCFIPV
How it was run: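 Luminescent readout of CYP2C19 activity: luciferin product detected 20 min after adding detection reagent. Before that, compound and enzyme-substrate mix preincubated 10 min at room temperature; NADPH-regenerating system started a 1 h, 37C reaction. Ketoconazole as positive control.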

[7] = target: Cytochrome P450 2C9 (Homo sapiens) (UniProt P11712); experiment: Cytochrome P450 Family 2 Subfamily C Member 9 (CYP2C9) small molecule antagonists: luciferase reporter qHTS assay (AID 1671198); also: nearly all actives have a fitted effect of over 50% in size; also: potency is read from the fitted curve at half-maximal effect
Chain of Cytochrome P450 2C9 (Homo sapiens) (P11712 whole entry, looked up): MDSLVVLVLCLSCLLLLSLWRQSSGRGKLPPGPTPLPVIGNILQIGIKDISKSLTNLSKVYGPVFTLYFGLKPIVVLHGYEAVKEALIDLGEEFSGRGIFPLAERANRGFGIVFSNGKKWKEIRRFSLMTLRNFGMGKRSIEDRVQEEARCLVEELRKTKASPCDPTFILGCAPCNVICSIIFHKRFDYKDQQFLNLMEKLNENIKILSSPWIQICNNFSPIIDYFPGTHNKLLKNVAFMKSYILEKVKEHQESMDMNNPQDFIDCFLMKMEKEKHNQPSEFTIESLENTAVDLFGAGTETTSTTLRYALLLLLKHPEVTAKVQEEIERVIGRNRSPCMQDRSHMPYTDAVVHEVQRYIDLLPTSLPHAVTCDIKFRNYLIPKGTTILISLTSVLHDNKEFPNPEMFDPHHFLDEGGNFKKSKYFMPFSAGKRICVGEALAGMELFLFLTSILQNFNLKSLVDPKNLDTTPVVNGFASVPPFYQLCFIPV
How it was run: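 Enzyme-substrate mix preincubated with compound 10 min at room temperature; reaction started with NADPH regeneration solution, 1 h 37C. Luminescent luciferin product read after 20 min detection reagent.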

[8] = target: Cytochrome P450 1A2 (Homo sapiens) (UniProt P05177); experiment: Cytochrome P450 Family 1 Subfamily A Member 2 (CYP1A2) small molecule antagonists: luciferase reporter qHTS assay (AID 1671199); also: nearly all actives have a fitted effect of over 50% in size; also: potency is read from the fitted curve at half-maximal effect
Chain of Cytochrome P450 1A2 (Homo sapiens) (P05177 whole entry, looked up): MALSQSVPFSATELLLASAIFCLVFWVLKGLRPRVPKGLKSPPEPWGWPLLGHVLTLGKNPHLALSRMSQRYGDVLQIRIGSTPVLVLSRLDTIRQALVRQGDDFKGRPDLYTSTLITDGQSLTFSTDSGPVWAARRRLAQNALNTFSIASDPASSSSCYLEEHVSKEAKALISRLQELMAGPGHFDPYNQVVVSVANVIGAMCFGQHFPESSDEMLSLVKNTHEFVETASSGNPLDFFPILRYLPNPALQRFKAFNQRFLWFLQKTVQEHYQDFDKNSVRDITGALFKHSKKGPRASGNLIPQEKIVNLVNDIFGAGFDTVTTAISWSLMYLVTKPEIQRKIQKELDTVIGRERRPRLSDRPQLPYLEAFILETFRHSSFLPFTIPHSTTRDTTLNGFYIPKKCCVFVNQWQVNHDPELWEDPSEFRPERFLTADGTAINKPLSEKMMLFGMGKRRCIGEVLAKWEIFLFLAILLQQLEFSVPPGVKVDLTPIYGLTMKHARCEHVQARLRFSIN
How it was run: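 Signal from luciferin formed by CYP1A2 from a proluciferin substrate is read as luminescence, expressed in relative luminescence units. Compounds sit with enzyme 10 min, NADPH-driven reaction runs 1 h, all at room temperature.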

[9] = target: Voltage-gated inwardly rectifying potassium channel KCNH2 (Homo sapiens) (UniProt Q12809); experiment: Human Ether-a-go-go-Related Gene (hERG) channel small molecule antagonists: fluorescence cell-based qHTS assay (AID 1671200)
Chain of Voltage-gated inwardly rectifying potassium channel KCNH2 (Homo sapiens) (Q12809 whole entry, looked up): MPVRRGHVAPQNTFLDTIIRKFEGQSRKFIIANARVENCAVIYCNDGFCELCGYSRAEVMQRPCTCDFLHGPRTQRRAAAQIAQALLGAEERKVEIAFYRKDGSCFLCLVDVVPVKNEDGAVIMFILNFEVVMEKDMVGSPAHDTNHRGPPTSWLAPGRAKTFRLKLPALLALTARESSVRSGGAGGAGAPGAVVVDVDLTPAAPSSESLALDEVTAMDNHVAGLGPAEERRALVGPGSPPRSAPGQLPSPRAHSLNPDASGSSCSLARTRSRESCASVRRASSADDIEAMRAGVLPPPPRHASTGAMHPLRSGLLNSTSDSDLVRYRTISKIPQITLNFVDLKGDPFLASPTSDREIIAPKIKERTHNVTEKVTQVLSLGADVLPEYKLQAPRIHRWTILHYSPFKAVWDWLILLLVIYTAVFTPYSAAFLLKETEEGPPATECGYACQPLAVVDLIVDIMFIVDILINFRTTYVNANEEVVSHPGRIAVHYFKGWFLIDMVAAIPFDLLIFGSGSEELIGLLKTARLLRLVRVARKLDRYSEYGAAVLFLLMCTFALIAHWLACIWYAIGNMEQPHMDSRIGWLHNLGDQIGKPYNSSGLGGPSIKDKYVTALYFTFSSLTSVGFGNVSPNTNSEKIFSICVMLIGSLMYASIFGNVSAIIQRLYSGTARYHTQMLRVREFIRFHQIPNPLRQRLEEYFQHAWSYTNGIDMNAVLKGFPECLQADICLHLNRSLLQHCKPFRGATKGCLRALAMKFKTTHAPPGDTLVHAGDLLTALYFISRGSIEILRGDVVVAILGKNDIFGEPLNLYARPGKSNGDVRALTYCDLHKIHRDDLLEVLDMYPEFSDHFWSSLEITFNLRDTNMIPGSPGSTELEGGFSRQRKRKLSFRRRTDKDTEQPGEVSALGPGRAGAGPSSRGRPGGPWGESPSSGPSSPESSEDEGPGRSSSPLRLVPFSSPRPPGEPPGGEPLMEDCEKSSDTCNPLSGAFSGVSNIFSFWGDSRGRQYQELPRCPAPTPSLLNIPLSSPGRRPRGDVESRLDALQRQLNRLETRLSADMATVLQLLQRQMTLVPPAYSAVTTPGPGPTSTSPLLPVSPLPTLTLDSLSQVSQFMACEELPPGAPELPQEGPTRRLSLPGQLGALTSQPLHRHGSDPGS
How it was run: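 hERG-U2OS cells plated overnight at 37 C, loaded with FluxOR II dye 1 h at RT in dark; after 10 min, thallium stimulus added. Fluorescence (480/540 nm) read kinetically for 2 min at 1 s intervals.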

[10] = target: Cytochrome P450 3A4 (Homo sapiens) (UniProt P08684); experiment: Cytochrome P450 Family 3 Subfamily A Member 4 (CYP3A4) small molecule antagonists: luciferase reporter qHTS assay (AID 1671201); also: nearly all actives have a fitted effect of over 50% in size; also: potency is read from the fitted curve at half-maximal effect
Chain of Cytochrome P450 3A4 (Homo sapiens) (P08684 whole entry, looked up): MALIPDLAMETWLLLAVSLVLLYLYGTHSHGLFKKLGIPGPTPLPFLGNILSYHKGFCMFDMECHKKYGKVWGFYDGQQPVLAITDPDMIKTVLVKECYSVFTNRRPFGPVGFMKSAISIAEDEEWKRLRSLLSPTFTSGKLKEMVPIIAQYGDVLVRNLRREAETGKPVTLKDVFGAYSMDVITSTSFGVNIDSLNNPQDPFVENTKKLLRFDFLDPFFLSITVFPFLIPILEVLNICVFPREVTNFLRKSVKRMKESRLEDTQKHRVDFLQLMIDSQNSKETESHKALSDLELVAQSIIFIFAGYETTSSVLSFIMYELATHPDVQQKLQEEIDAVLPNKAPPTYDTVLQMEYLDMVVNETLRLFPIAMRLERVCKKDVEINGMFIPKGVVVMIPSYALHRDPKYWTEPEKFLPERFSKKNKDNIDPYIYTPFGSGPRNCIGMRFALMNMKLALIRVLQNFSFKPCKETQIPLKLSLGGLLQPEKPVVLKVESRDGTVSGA
How it was run: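 P450-Glo CYP3A4 luminescent assay: compounds preincubated 10 min at room temperature with enzyme and proluciferin substrate, NADPH regeneration added, 1 h room-temperature reaction, stopped with luciferin detection reagent; luminescence read after 20 min. Ketoconazole positive control.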

SMILES | Potency [1] | Potency [2] | Potency [3] | Potency [4] | Potency [5] | Potency [6] | Potency [7] | Potency [8] | Potency [9] | Potency [10]
Oc1cc(Cl)ccc1Cl | inactive | inactive | inactive | inactive | inactive | inactive | inactive | 36.6 µM (active) and 31.7 µM (active) | inactive | inactive
CC(C)NC(C)C | inactive | inactive | inactive | inactive | inactive |  | inactive | inactive | inactive | inactive
C=C(C)[C@H]1Cc2c(ccc3c2O[C@@H]2COc4cc(OC)c(OC)cc4[C@@H]2C3=O)O1 | inactive | inactive | inactive | inactive | inactive and 38.9 µM (active) |  | 5.09 µM (active) and 6.33 µM (active) and 9.77 µM (active) | inactive |  | 
O=S(=O)(Oc1ccc(Cl)cc1)c1ccc(Cl)cc1 | inactive | inactive | inactive | inactive | 16.1 µM (active) and 28.3 µM (active) | 114 nM (active) and 126 nM (active) | 32.1 µM (active) and 25.2 µM (active) | 2.87 µM (active) and 4.48 µM (active) |  | inactive
O=C(NC(=O)c1c(F)cccc1F)Nc1ccc(Cl)cc1 | inactive | inactive |  | inactive | inactive | inactive | inactive | 35.6 µM (active) |  | inactive
Nc1cccnc1 | inactive | inactive | inactive |  | inactive | 71 µM (active) | inactive | inactive |  | inactive
c1cc(OCC2CO2)ccc1Cc1ccc(OCC2CO2)cc1 (configuration not stated) | inactive | inactive | inactive |  | 16 µM (active) and 28.3 µM (active) | 8 µM (active) and 7.96 µM (active) | 35.7 µM (active) and 28.3 µM (active) | 71 µM (active) | inactive | 
Clc1nc(Cl)nc(Cl)n1 | inactive | inactive |  | inactive | inactive | inactive | inactive | inactive | inactive | inactive
O=C1C=CC(=O)C=C1 | inactive | inactive | inactive |  | inactive | inactive | inactive | 40.1 µM (active) |  | inactive
N#CCCCl | inactive | inactive |  | inactive | inactive | 77.7 µM (active) and inactive | inactive | inactive | inactive | inactive
CCCCC(CC)COC(=O)c1ccc(C(=O)OCC(CC)CCCC)c(C(=O)OCC(CC)CCCC)c1 (configuration not stated) | inactive | inactive | inactive |  | inactive | inactive | inactive | inactive |  | inactive
N#Cc1cc(Br)c(O)c(Br)c1 | inactive | inactive |  | inactive | inactive | inactive | 20 µM (active) and 15.3 µM (active) | inactive | inactive | inactive
CCCCCCCCC(=O)NCc1ccc(O)c(OC)c1 | inactive | inactive | inactive |  | 31.7 µM (active) and 17.4 µM (active) | 4.9 µM (active) | 2.52 µM (active) and 2.45 µM (active) | 31.7 µM (active) and 27.5 µM (active) |  | 
Cc1ccc(OP(=O)(Oc2ccc(C)cc2)Oc2ccc(C)cc2)cc1 | inactive | inactive | inactive |  | inactive |  | 7.09 µM (active) and 8.94 µM (active) | 7.09 µM (active) and 7.1 µM (active) |  | 7.09 µM (active) and 10 µM (active)
C=CCN(CC=C)C(=O)C(Cl)Cl | inactive | inactive | inactive |  | inactive | inactive | inactive | inactive |  | inactive
CN(C)c1ccc(C(=O)c2ccc(N(C)C)cc2)cc1 | inactive | inactive | inactive |  | inactive and 35.6 µM (active) | 8.85 µM (active) and 8.94 µM (active) | 31.7 µM (active) | 17.7 µM (active) and 14.2 µM (active) |  | 
Nc1ccc(-c2ccccc2)cc1 | inactive | inactive |  | inactive | 35.6 µM (active) | 11.6 µM (active) and 11.2 µM (active) | 13 µM (active) and 12.6 µM (active) | 1.83 µM (active) and 6.33 µM (active) | inactive | 6.5 µM (active) and 20 µM (active)
CCOCN(C(=O)CCl)c1c(C)cccc1CC | 33.6 µM (active) and inactive | inactive |  | inactive | inactive | 9.47 µM (active) and 15.9 µM (active) | 30 µM (active) and 39.9 µM (active) | 33.6 µM (active) and inactive | inactive | inactive

SMILES | Potency [1] | Potency [2] | Potency [3] | Potency [4] | Potency [5] | Potency [6] | Potency [7] | Potency [8] | Potency [9] | Potency [10]
COP(=S)(OC)Oc1ccc([N+](=O)[O-])cc1 | 25.2 µM (active) | inactive | inactive and 35.6 µM (active) |  | inactive and 35.6 µM (active) | 8.95 µM (active) and 2.52 µM (active) | 35.6 µM (active) and 12.6 µM (active) | 7.11 µM (active) and 2 µM (active) | inactive | 17.8 µM (active)
OCC(O)CO | inactive | inactive | inactive |  | inactive |  | inactive | inactive |  | inactive
c1ccc(P(c2ccccc2)c2ccccc2)cc1 | inactive | inactive | inactive |  |  | 10.2 µM (active) and 7.1 µM (active) | 12.9 µM (active) and 7.96 µM (active) | inactive |  | inactive
CC(O)CCO (configuration not stated) | inactive | inactive | inactive |  | 32 µM (active) and inactive |  | inactive | inactive | inactive | inactive
CCOP(=S)(OCC)O/N=C(\C#N)c1ccccc1 | 63.3 µM (active) and 17.4 µM (active) | 56.4 µM (active) | 39.9 µM (active) |  | 35.6 µM (active) |  | 2 µM (active) and 2.19 µM (active) | 1.42 µM (active) and 1.23 µM (active) | inactive | 
NNC(N)=S | inactive | inactive | inactive |  | inactive |  |  | 20.8 µM (active) and 31.7 µM (active) | inactive | inactive
N#CC(Br)Br | inactive | inactive |  | inactive | 31.5 µM (active) and inactive | inactive | inactive | inactive | inactive | inactive
CCCCOCCOP(=O)(OCCOCCCC)OCCOCCCC | inactive | inactive | inactive | inactive |  | 7.98 µM (active) and 8.94 µM (active) | 8.95 µM (active) and 15.9 µM (active) |  | inactive | 8.95 µM (active) and 15.9 µM (active)
Cc1ccc(N)c(N)c1 | inactive | inactive |  | inactive | 3.57 µM (active) and 17.8 µM (active) | 17.9 µM (active) and 31.7 µM (active) | 35.7 µM (active) and 20 µM (active) | 5.66 µM (active) and 20 µM (active) | inactive | 31.8 µM (active) and 31.7 µM (active)
O=C(O)CC[N+](=O)[O-] | inactive and 8.94 µM (active) | inactive and 28.3 µM (active) | inactive and 7.96 µM (active) |  | inactive |  |  | inactive | inactive | inactive
CC(C)C(=O)OCC(C)(C)C(OC(=O)C(C)C)C(C)C (configuration not stated) | inactive | inactive | inactive | inactive | 32 µM (active) and inactive |  | inactive | inactive |  | inactive
Brc1ccc(Oc2cc(Br)c(Br)cc2Br)c(Br)c1 | inactive | inactive | inactive |  | 35.6 µM (active) and inactive |  | 31.7 µM (active) and 18 µM (active) | 31.7 µM (active) and 32 µM (active) |  | inactive
C#C[C@]1(O)CC[C@H]2[C@@H]3CCC4=CC(=O)CC[C@]4(C)[C@H]3CC[C@@]21C | inactive | inactive | inactive |  | inactive | 6.33 µM (active) and 1.38 µM (active) |  |  |  | inactive
CC(C)N(C(=O)SCC(Cl)=C(Cl)Cl)C(C)C | inactive | inactive | inactive |  | inactive | 35.1 µM (active) and 5.03 µM (active) | inactive and 31.7 µM (active) | inactive |  | inactive
O=c1oc2ccccc2c(O)c1C(CC(O)c1ccc(-c2ccc(Br)cc2)cc1)c1ccccc1 (configuration not stated) | inactive | inactive | inactive |  | inactive |  | 3.37 µM (active) and 3.47 µM (active) | inactive | inactive | 
Nc1ccc(Cl)cc1N | inactive | inactive | inactive |  | 32.6 µM (active) |  | 32.6 µM (active) | 11.7 µM (active) and 10.9 µM (active) | inactive | 26.2 µM (active) and 5.64 µM (active)
Cc1cc(C)cc(C)c1 | inactive | inactive |  | inactive | inactive | inactive | inactive | inactive |  | inactive
CCCCCCOC(=O)c1ccccc1C(=O)OCCCCCC | inactive | inactive |  | inactive | inactive | 20.4 µM (active) and 7.96 µM (active) | 25.7 µM (active) and 7.96 µM (active) | 22.9 µM (active) and 10 µM (active) | inactive | 
